Drawing on PubChem BioAssay (NCATS), this text covers Potency, activity change, negative = inhibition and activity, negative = inhibition for six molecules.

Values without a mark were called inactive. Results filed as inconclusive are left out. Calls of active or inactive are those of the source. Unless noted, calls come from the whole dose curve; as a rule, active = well fitted curve in either direction with a large enough effect (not every such curve was filed as active); inconclusive = small, poorly fitted or top-dose-only effect, or another doubt; inactive = flat fitted curve, though single readings scatter.

The target of experiment [1] is Lysosomal acid glucosylceramidase (Homo sapiens) (UniProt P04062). The experiment is described as follows: Glucocerebrosidase-p2 (AID 348; in the data active = potency below about 10 µM; note: potency is the fitted concentration of half-maximal effect). As to conditions: purified GBA, blue fluorogenic substrate, 40 min. Summed up:
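Compounds titrated from 0.6 nM upwards against 0.2 nM enzyme in pH 5.9 citric acid/KH2PO4, taurocholate, tween-20; blue fluorogenic substrate 80 uM, 40 min room temperature, stopped and read Ex 365/Em 440 for AC50.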

The nature of experiment [2]: AP1 Signaling Pathway (AID 357).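 Note: ME-180 reporter cells stimulated with EGF at its EC50 level; % is set by controls: 0 for no effect and ±100 for the full control effect.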 As to conditions: ME-180 AP-1-bla reporter, EGF-induced, beta-lactamase ratio, 5 h; at 7.69 µM (top of the series) unless noted. Summed up: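 First, ME-180 AP-1-bla cells were cultured overnight at 37 °C in low-serum Opti-MEM. Next, titrated compounds with EC50 EGF were incubated 5 hours. Finally, CCF4 was added for 2.5 hours and the 460/530 nm ratio recorded.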

Experiment [3] concerns the target Cytochrome P450 1A2 (Homo sapiens) (UniProt P05177). Description: p450-cyp1a2 (AID 410; calls by dose curve; note: potency is the fitted concentration of half-maximal effect). As to conditions: recombinant CYP1A2, luciferin-ME demethylation, luminescence; series mostly up to 11.4 µM. Summed up:
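Human CYP1A2 (20nM) demethylated Luciferin-ME at its Km (100uM) in 100mM KPO4. After 10 min compound preincubation, NADPH regeneration ran the reaction 60 min at room temperature. Luciferin was read by luminescence, normalized to 57 uM furafylline.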

The nature of experiment [4]: NFAT Signaling Pathway (AID 444).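 Note: carbachol stimulus at about its EC50 of 1 µM final; % is set by controls: 0 for no effect and ±100 for the full control effect.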 Particulars: Jurkat NFAT-bla M1, carbachol, beta-lactamase ratio, 5 h; at 7.69 µM (top of the series) unless noted. In a few lines: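 Jurkat cells carrying an NFAT-driven β-lactamase reporter and co-transfected muscarinic M1 receptor were treated with compound plus carbachol (1 uM final, an EC50 level) for 5 h at 37 °C. CCF4 loading followed for 1 h at RT; 460/530 nm ratio gave %activity.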

Experiment [5] can be described thus: Stat Signaling Pathway (AID 446).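 Note: ME-180 cervical cancer cells given 40 pM IL-6 alongside compound; SIE-controlled beta-lactamase reporter measured as 460/530 nm FRET emission ratio; % is set by controls: 0 for no effect and ±100 for the full control effect.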 As to conditions: ME-180 (cervical carcinoma) SIE beta-lactamase reporter, IL-6 stimulated, 5 h; at 7.69 µM (top of the series) unless noted. In a few lines:
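ME-180 cells carrying a SIE-driven beta-lactamase reporter are stimulated with 40 pM IL-6 for 5 h at 37C in the presence of compound. The 460/530 nm FRET substrate ratio is read after 2.5 h at RT. Data are normalised to 300 pM IL-6 and to 125 nM JAK inhibitor controls.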

Experiment [6] concerns the target Glucocorticoid receptor (Homo sapiens) (UniProt P04150). The experiment is described as follows: GR-GFP Redistribution (AID 450;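 active = compounds whose dose series gives a full or clear partial fitted curve of increased nuclear translocation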; note: potency is the fitted concentration of half-maximal effect). Particulars: U2OS GR-GFP nuclear translocation, laser cytometry, 2 h.
The target is the same in experiment [7]. Description: GR-EFC Redistribution (AID 451; calls by dose curve; note: potency is the fitted concentration of half-maximal effect). As to conditions: CHO-K1 GR-EFC translocation, beta-gal luminescence, 2 h. In a few lines: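 CHO-K1 cells stably expressing nuclear-localized β-gal enzyme acceptor and GR fused C-terminally to the enzyme donor fragment; ligand-driven nuclear translocation restores β-gal by complementation. Compounds titrated up to 46 uM final, 2 h at 37 °C; luminescence read.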

Experiment [8] concerns the target Mitogen-activated protein kinase 10 (Mus musculus) (UniProt Q61831). Description: JNK3 AlphaScreen Assay (AID 530).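 Note: kinase came from lysate of stimulated human HepG2 cells; % is set by controls: 0 for no effect and ±100 for the full control effect.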 As to conditions: JNK3 lysate, c-Jun phosphorylation; series mostly up to 11.4 µM. In a few lines: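 JNK3 came from HepG2 lysates pre-activated with IL-1beta and TNF-alpha and phosphorylated biotinylated GST-cJun (1-79) at 10 uM ATP, pH 7.6, room temperature. Compounds were titrated. AlphaScreen signal used anti-phospho-cJun (Ser73) antibody.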
(Bead proximity is the source of the signal in Alpha formats.)

The target in experiment [9] is 3',5'-cyclic-AMP phosphodiesterase 4B (Homo sapiens) (UniProt Q07343). The experiment is described as follows: qHTS Assay for Inhibitors of PDE-IV (AID 607; active = well fitted activation curve with a large enough effect in the main read-out, with a control signal flat, not every such curve was filed as active; note: % of control where 0% means no effect). Particulars: HEK293 ACTOne CNG channel cells, membrane potential fluorescence; series mostly up to 22.9 µM. Summed up: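 HEK293 ACTOne cells with CNG channel (1000/well), endogenous PDE4; membrane potential dye, compounds up to 22.9 uM final. Fluorescence Ex 535/Em 590; RO 20-1724 (100 uM final) as reference.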
Chain of 3',5'-cyclic-AMP phosphodiesterase 4B (Homo sapiens) (Q07343 whole entry, looked up): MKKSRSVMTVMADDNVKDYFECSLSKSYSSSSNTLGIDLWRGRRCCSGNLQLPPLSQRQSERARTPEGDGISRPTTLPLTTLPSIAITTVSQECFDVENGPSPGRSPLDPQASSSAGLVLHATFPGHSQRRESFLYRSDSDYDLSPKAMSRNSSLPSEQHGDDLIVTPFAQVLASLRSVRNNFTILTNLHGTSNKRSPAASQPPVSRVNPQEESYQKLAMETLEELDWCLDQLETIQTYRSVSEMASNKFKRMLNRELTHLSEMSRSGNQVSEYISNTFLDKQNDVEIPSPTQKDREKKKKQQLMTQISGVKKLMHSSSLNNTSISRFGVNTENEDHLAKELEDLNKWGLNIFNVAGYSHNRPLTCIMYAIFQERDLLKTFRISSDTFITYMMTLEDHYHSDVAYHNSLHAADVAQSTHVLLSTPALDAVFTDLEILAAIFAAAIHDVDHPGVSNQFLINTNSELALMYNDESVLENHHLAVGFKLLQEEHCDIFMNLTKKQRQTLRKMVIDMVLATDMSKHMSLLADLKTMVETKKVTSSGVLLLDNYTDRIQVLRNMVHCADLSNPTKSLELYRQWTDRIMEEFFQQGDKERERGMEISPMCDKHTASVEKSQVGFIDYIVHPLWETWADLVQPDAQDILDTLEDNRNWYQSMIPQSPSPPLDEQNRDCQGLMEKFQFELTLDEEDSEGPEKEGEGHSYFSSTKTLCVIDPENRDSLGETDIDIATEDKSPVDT
(In general: In qHTS, concentration-response curves come from the screen itself.)

Experiment [10] has as its target Cytochrome P450 2C9 (Homo sapiens) (UniProt P11712). Description: qHTS Assay for Inhibitors and Substrates of Cytochrome P450 2C9 (AID 883; active = well fitted curve in the direction sought with a large enough effect; an effect the other way counts as inactive or inconclusive; note: nearly all actives have a fitted effect of over 60% in size; note: potency is the fitted concentration of half-maximal effect). Particulars: recombinant CYP2C9, luciferin-H luminescence, 60 min; series mostly up to 11.4 µM. In a few lines: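 A luminogenic readout tracked human CYP2C9 (10nM) converting deoxyluciferin (100uM, at KM) in 25mM KPO4 during 60 min at 37C with regenerated NADPH. Values normalized to 57uM sulphaphenazole as complete inhibition.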

Experiment [11] deals with Cytochrome P450 3A4 (Homo sapiens) (UniProt P08684). The experiment is described as follows: qHTS Assay for Activators of Cytochrome P450 3A4 (AID 885; active = well fitted curve in the direction sought with a large enough effect; an effect the other way counts as inactive or inconclusive; note: nearly all actives have a fitted effect of over 65% in size). Particulars: recombinant CYP3A4, Luciferin-PPXE luminescence, 60 min; series mostly up to 11.4 µM. In a few lines: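 Human CYP3A4 (20 nM) with Luciferin-PPXE at 25 uM (its KM) in 200 mM KPO4; 10 min compound preincubation, then NADPH regeneration and 60 min reaction at RT. Luciferin read by luminescence; normalized to 57 uM ketoconazole full inhibition.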
Chain of Cytochrome P450 3A4 (Homo sapiens) (P08684 whole entry, looked up): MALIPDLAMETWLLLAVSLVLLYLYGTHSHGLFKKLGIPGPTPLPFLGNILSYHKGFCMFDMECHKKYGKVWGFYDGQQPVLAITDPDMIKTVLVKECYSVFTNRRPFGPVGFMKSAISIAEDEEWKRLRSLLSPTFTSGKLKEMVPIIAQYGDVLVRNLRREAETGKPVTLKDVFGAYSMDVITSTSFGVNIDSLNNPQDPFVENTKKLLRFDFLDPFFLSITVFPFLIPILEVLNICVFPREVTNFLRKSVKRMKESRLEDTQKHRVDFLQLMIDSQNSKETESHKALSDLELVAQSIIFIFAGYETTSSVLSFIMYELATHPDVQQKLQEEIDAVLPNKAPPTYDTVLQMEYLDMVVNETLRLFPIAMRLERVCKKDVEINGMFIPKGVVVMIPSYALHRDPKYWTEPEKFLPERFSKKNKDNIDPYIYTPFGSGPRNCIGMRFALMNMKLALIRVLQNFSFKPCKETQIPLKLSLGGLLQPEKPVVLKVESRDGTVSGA

For experiment [12] the target is unchanged. The experiment is described as follows: qHTS Assay for Inhibitors and Substrates of Cytochrome P450 3A4 (AID 884; active = well fitted curve in the direction sought with a large enough effect; an effect the other way counts as inactive or inconclusive; note: potency is the fitted concentration of half-maximal effect; nearly all actives have a fitted effect of over 50% in size). Particulars: recombinant CYP3A4, Luciferin-PPXE luminescence; series mostly up to 57.1 µM. Summed up:
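20 nM human CYP3A4 with 25 uM Luciferin-PPXE (at KM) in 200 mM KPO4, preincubated 10 min with compound; NADPH regeneration started a 60 min RT reaction. Luciferin detected by luminescence, normalized to 57 uM ketoconazole as full inhibition.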

The target in experiment [13] is Cytochrome P450 2C19 (Homo sapiens) (UniProt P33261). The experiment is described as follows: qHTS Assay for Inhibitors and Substrates of Cytochrome P450 2C19 (AID 899; active = well fitted curve in the direction sought with a large enough effect; an effect the other way counts as inactive or inconclusive; note: potency is the fitted concentration of half-maximal effect; nearly all actives have a fitted effect of over 60% in size). As to conditions: recombinant CYP2C19, luciferin-H EGE luminescence; series mostly up to 11.4 µM. In a few lines: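 NADPH-dependent conversion of Luciferin-H EGE (10uM, at KM) by 5nM enzyme in 50mM KPO4, 60 min at 37C following 10 min compound preincubation. Stopped with luciferin detection buffer; luminescence read after 20 min.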
Chain of Cytochrome P450 2C19 (Homo sapiens) (P33261 whole entry, looked up): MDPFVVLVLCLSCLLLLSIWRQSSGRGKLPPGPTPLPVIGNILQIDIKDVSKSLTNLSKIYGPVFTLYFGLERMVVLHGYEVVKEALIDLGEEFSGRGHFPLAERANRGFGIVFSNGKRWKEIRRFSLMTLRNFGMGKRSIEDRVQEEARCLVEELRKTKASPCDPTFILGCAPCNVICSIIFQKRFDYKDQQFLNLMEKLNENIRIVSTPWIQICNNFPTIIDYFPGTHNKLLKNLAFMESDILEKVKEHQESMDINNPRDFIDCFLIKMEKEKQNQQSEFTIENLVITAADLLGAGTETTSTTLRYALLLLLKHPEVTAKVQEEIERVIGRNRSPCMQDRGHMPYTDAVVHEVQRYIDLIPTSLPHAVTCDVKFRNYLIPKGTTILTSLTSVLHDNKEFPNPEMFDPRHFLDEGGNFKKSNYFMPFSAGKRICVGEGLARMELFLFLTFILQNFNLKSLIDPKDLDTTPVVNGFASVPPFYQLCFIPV

Experiment [14] addresses Cytochrome P450 2D6 (Homo sapiens) (UniProt P10635). Description: qHTS Assay for Inhibitors and Substrates of Cytochrome P450 2D6 (AID 891; active = well fitted curve in the direction sought with a large enough effect; an effect the other way counts as inactive or inconclusive; note: potency is the fitted concentration of half-maximal effect; nearly all actives have a fitted effect of over 60% in size). As to conditions: recombinant CYP2D6, luciferin-ME EGE luminescence; series mostly up to 11.4 µM. Summed up: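 Human CYP2D6 (5 nM) with 30 uM Luciferin-ME EGE (at Km) in 100 mM KPO4, compound preincubated 10 min, then NADPH regeneration system for 60 min at room temperature. Luciferin read by luminescence; normalized to 1.43 uM quinidine.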

Chain of Glucocorticoid receptor (Homo sapiens) (P04150 whole entry, looked up, the tested form may be a part): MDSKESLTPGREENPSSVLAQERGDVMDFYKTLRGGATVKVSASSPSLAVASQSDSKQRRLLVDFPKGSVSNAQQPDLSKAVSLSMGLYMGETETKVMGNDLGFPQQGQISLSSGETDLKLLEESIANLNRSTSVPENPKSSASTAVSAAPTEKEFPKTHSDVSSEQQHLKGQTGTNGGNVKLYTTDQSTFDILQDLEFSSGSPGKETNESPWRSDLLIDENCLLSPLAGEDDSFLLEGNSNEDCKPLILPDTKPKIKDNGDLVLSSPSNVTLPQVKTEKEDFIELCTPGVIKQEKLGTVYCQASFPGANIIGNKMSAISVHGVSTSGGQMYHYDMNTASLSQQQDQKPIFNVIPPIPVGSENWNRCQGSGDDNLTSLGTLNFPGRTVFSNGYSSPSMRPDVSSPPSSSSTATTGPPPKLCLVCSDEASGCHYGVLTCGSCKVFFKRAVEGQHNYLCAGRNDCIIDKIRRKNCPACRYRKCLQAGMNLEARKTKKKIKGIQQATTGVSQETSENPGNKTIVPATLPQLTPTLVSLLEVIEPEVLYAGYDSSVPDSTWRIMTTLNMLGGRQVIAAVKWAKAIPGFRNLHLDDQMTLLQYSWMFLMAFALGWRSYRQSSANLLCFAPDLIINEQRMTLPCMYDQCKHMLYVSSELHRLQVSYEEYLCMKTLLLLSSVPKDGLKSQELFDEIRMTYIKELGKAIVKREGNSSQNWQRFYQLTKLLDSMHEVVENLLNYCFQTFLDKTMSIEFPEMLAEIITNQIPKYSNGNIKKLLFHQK
Chain of Lysosomal acid glucosylceramidase (Homo sapiens) (P04062 whole entry, looked up): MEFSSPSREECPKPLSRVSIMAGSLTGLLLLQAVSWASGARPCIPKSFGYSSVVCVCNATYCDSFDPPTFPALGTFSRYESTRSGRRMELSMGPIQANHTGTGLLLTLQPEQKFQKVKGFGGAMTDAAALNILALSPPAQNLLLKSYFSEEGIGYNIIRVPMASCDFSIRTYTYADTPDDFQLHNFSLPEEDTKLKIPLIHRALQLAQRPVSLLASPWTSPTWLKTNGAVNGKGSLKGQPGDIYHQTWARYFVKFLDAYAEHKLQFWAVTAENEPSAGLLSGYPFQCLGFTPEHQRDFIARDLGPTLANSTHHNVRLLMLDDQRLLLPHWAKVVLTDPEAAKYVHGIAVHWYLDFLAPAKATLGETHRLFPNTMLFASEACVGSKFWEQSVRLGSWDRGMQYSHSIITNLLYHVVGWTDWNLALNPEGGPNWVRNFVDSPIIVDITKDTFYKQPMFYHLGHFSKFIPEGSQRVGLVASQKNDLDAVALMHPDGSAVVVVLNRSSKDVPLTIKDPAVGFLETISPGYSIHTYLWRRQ
Chain of Cytochrome P450 1A2 (Homo sapiens) (P05177 whole entry, looked up): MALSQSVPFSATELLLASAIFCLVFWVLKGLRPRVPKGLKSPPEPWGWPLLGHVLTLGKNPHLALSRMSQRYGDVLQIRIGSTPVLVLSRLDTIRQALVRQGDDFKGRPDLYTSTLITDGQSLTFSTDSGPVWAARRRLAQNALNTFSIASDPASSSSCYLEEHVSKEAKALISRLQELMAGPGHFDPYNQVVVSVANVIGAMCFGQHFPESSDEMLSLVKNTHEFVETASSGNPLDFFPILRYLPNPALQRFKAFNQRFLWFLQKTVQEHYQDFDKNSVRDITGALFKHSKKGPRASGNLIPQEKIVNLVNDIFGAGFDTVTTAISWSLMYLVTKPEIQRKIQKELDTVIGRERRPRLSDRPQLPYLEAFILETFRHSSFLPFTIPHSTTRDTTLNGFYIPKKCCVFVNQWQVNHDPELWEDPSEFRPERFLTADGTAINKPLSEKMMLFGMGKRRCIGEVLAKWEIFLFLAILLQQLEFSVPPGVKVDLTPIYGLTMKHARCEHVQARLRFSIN
Chain of Cytochrome P450 2C9 (Homo sapiens) (P11712 whole entry, looked up): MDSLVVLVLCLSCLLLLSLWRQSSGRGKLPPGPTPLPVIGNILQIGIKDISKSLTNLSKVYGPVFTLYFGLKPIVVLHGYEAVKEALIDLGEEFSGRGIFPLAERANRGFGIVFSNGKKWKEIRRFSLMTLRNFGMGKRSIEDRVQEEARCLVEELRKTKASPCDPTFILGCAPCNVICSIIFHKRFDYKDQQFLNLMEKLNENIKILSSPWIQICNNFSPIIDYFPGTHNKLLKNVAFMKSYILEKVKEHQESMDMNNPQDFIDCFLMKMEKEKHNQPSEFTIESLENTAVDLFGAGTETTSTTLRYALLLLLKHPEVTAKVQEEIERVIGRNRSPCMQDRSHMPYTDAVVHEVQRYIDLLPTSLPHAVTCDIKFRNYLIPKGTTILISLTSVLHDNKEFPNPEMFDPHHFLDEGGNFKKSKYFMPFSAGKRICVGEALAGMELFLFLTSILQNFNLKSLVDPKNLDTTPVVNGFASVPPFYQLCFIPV
Chain of Cytochrome P450 2D6 (Homo sapiens) (P10635 whole entry, looked up): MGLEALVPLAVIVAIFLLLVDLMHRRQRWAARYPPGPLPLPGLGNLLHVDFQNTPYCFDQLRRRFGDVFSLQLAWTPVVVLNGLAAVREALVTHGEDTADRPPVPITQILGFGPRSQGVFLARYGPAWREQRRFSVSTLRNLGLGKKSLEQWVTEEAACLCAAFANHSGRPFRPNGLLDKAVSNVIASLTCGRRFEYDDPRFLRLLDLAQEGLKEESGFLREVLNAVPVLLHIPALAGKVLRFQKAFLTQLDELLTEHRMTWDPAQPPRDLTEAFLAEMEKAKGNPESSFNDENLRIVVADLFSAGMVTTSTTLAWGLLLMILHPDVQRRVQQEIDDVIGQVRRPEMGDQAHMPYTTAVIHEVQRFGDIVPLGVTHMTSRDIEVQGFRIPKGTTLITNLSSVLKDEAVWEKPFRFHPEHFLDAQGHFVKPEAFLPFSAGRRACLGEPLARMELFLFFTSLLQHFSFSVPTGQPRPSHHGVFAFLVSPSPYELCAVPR

Turning to `O=[N+]([O-])c1ccc(Nc2nc3ccccc3s2)cc1`, the Potency in [1] was above 11.4 µM; in [6], above 46 µM; in [7], above 9.22 µM; in experiment [10] it was 1.26 µM (active). Further, the activity change, negative = inhibition was 18.2% in experiment [2] and -2.36% in [4]. In addition, the Potency result in experiment [3], in experiment [8], in experiment [9] and in [11] was “inactive” in each case. In addition, the activity, negative = inhibition in [5] was 0.26%.
As to `O=C(C[C@@H]1C=Cc2ccccc2N1C(=O)c1ccccc1)c1ccccc1`, the Potency is above 11.4 µM in experiment [1]; above 46 µM in experiment [6]; above 9.22 µM in experiment [7]; 2.51 µM (active) in [10]; 3.98 µM (active) in experiment [12]; 0.501 µM (active) in [13]. For the same molecule, the activity change, negative = inhibition is -6.74% in [2], -23.2% [at 2.29 µM] in [3] and -22.9% in [4]. In experiment [5], the activity, negative = inhibition was -9.68%. In addition, the Potency entry in experiment [8], in [9] and in experiment [11] was “inactive” in each case.
`Oc1ccc(Cc2nccc3cc(O)c(O)cc23)cc1O`: the Potency in experiment [1] was above 11.4 µM; in [3], 5.01 µM (active); in [6] it was above 46 µM; in experiment [7], above 9.22 µM; in experiment [14], 1.26 µM (active). The activity change, negative = inhibition in experiment [2] was -6.37%; in experiment [4], 7.28%. In experiment [5], the activity, negative = inhibition is -2.43%. The Potency result in experiment [8], in experiment [9] and in [10] was “inactive” throughout.
Regarding `O=C1c2ccccc2N[C@H](c2cc(Cl)cc(Cl)c2O)N1CCc1ccccn1`, the Potency in experiment [1] is above 11.4 µM; in experiment [6], above 46 µM; in [7], above 9.22 µM; in [10], 3.16 µM (active); in experiment [12] it was 0.794 µM (active); in experiment [13], 3.98 µM (active). In addition, the activity change, negative = inhibition was -16.9% in experiment [2], 5.8% [at 2.29 µM] in experiment [3] and 5.29% in experiment [4]. Moreover, the activity, negative = inhibition in experiment [5] is -24.9%. For the same molecule, the Potency entry in [8], in [9] and in experiment [11] was “inactive” throughout.
Consider `Oc1cccc2ccc(SSc3ccc4cccc(O)c4n3)nc12`, for which the Potency in experiment [1] is above 11.4 µM; in [3], 3.16 µM (active); in [6], above 46 µM; in experiment [7] it was above 9.22 µM; in experiment [10] it was 1.58 µM (active); in experiment [13], 3.16 µM (active). Further, the activity change, negative = inhibition in [2] was 1.21%; in [4], -22.6%. For the same molecule, the activity, negative = inhibition in experiment [5] is -15.4%. For the same molecule, the Potency result in experiment [8], in [9] and in experiment [11] was “inactive” in each case.
As for `COc1ncc2nc(-c3ccc(Cl)cc3)c(=O)n(C[C@H]3CCCO3)c2n1`, the Potency in experiment [1] is above 11.4 µM; in experiment [3], 0.501 µM (active); in experiment [6] it was above 9.22 µM; in experiment [7], above 46 µM. Moreover, the results for the activity change, negative = inhibition in experiment [2] and in [4] were -1.85% and -7.47%, respectively. In addition, the activity, negative = inhibition in experiment [5] is -9.41%. Moreover, the Potency result in experiment [8], in [9] and in [11] was “inactive” throughout.
